Experimental data: PubChem BioAssay (NCI)
The panel holds about 83,000 compounds, 20% with a hit somewhere; the sample as a whole holds those more often.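 Step 1: grow cells in 96-well plates. Step 2: add test compound at a single concentration. Step 3: incubate 48 h. Step 4: record percent growth.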 Calls of active or inactive are those of the source. The calls were made as follows: active = growth percent below 10; inactive = the rest.

Columns and labels:
Assay in all cases: NCI-60 one-dose screen, 48 h (100 = growth as untreated, 0 = no growth, -100 = all killed)
Conditions in all cases: 10 µM unless noted
SR leukemia = tested on: SR leukemia
RPMI-8226 leukemia = tested on: RPMI-8226 leukemia
OVCAR-8 ovarian = tested on: OVCAR-8 ovarian
OVCAR-5 ovarian = tested on: OVCAR-5 ovarian
OVCAR-4 ovarian = tested on: OVCAR-4 ovarian
SK-OV-3 ovarian = tested on: SK-OV-3 ovarian
IGROV1 ovarian = tested on: IGROV1 ovarian
OVCAR-3 ovarian = tested on: OVCAR-3 ovarian
HS 578T breast = tested on: HS 578T breast
NCI/ADR-RES ovarian = tested on: NCI/ADR-RES ovarian
T-47D breast = tested on: T-47D breast
BT-549 breast = tested on: BT-549 breast
MDA-MB-435 melanoma = tested on: MDA-MB-435 melanoma
SW-620 colon = tested on: SW-620 colon
MCF7 breast = tested on: MCF7 breast
HCT-116 colon = tested on: HCT-116 colon
KM12 colon = tested on: KM12 colon
HCC-2998 colon = tested on: HCC-2998 colon

Measured: growth

O=C(CSc1nc2ccccc2c(=O)n1-c1ccc(Cl)cc1)N/N=C/c1ccc(N2CCCCC2)cc1
inactive: SR leukemia 74.8% | RPMI-8226 leukemia 100% | OVCAR-8 ovarian 65.3% | OVCAR-5 ovarian 76.9% | OVCAR-4 ovarian 58.6% | SK-OV-3 ovarian 30.1% | IGROV1 ovarian 55.5% | OVCAR-3 ovarian 32.8% | HS 578T breast 37.9% | NCI/ADR-RES ovarian 39.9% | T-47D breast 74.6% | BT-549 breast 104% | MDA-MB-435 melanoma 86.9% | SW-620 colon 65.9% | MCF7 breast 67.5% | HCT-116 colon 36.9% | KM12 colon 96.4%

CC(Nc1c(C#N)cnc2ccc(-c3cnc(N)nc3)cc12)c1ccccc1 (stereo not given)
inactive: SR leukemia 14% | OVCAR-8 ovarian 21.3% | OVCAR-5 ovarian 23.5% | OVCAR-4 ovarian 16.5% | OVCAR-3 ovarian 15.3% | NCI/ADR-RES ovarian 19.3% | MDA-MB-435 melanoma 15.5% | SW-620 colon 18.2% | HCT-116 colon 10.7% | KM12 colon 10.8%
active: RPMI-8226 leukemia -11% | SK-OV-3 ovarian -0.597% | IGROV1 ovarian -16% | HS 578T breast -22.5% | T-47D breast 9.18% | BT-549 breast 4.06% | MCF7 breast 8.42% | HCC-2998 colon 8.61%

COc1ccc([C@H]2c3[nH]c4ccccc4c3C[C@H]3C(=O)N(C4CCN(Cc5c(Cl)cccc5Cl)CC4)CC(=O)N23)c(OC)c1
inactive: SR leukemia 85% | RPMI-8226 leukemia 89.9% | OVCAR-8 ovarian 97.5% | OVCAR-5 ovarian 96.7% | OVCAR-4 ovarian 97.2% | SK-OV-3 ovarian 117% | IGROV1 ovarian 78.9% | OVCAR-3 ovarian 103% | HS 578T breast 88.4% | NCI/ADR-RES ovarian 90.5% | T-47D breast 83.6% | BT-549 breast 119% | MDA-MB-435 melanoma 102% | SW-620 colon 95.4% | MCF7 breast 84.3% | HCT-116 colon 92.6% | HCC-2998 colon 113% | KM12 colon 96.8%

O=C1CCCC2=C1C(c1c[nH]c3ccc(Br)cc13)Cc1cc(Br)ccc1N2 (stereo not given)
inactive: SR leukemia 33.3% | RPMI-8226 leukemia 25.1% | OVCAR-8 ovarian 55.3% | OVCAR-5 ovarian 66.2% | OVCAR-4 ovarian 101% | SK-OV-3 ovarian 44.7% | IGROV1 ovarian 24.1% | OVCAR-3 ovarian 27.2% | HS 578T breast 20.2% | NCI/ADR-RES ovarian 21.4% | T-47D breast 20.7% | BT-549 breast 39.4% | SW-620 colon 22.7% | MCF7 breast 23.4% | HCT-116 colon 19.3% | HCC-2998 colon 68.2% | KM12 colon 21.7%
active: MDA-MB-435 melanoma -10.2%

COc1c(N2CC3CCCNC3C2)c(F)cc2c(=O)c(C(=O)N/N=C/c3ccc(Br)cc3)cn(C3CC3)c12 (stereo not given)
active: SR leukemia -28.1%
inactive: RPMI-8226 leukemia 65.8% | OVCAR-8 ovarian 90.3% | OVCAR-5 ovarian 92.8% | OVCAR-4 ovarian 90.1% | SK-OV-3 ovarian 99.6% | IGROV1 ovarian 75.2% | OVCAR-3 ovarian 81.7% | HS 578T breast 88.4% | NCI/ADR-RES ovarian 90.1% | T-47D breast 84.3% | BT-549 breast 114% | SW-620 colon 89.6% | MCF7 breast 52.4% | HCT-116 colon 50.5% | HCC-2998 colon 92.2% | KM12 colon 97.3%

Nc1nc(Nc2ccccc2SSc2ccccc2Nc2nc(N)nc(-c3ccc4ccccc4c3)n2)nc(-c2ccc3ccccc3c2)n1
active: SR leukemia -25.5%
inactive: RPMI-8226 leukemia 84.3% | OVCAR-8 ovarian 84.4% | OVCAR-5 ovarian 99.3% | OVCAR-4 ovarian 83.9% | SK-OV-3 ovarian 112% | IGROV1 ovarian 47.6% | OVCAR-3 ovarian 106% | HS 578T breast 86.2% | NCI/ADR-RES ovarian 19.5% | T-47D breast 74.9% | MDA-MB-435 melanoma 85.2% | SW-620 colon 104% | MCF7 breast 76% | HCT-116 colon 57.9% | HCC-2998 colon 120%

C=C(C)[C@@H]1CC[C@]2(COC)CC[C@]3(C)[C@H](CC[C@@H]4[C@@]5(C)CCCNC(C)(C)[C@@H]5CC[C@]43C)[C@@H]12
inactive: OVCAR-8 ovarian 79.2% | OVCAR-5 ovarian 75.5% | OVCAR-4 ovarian 28.7% | SK-OV-3 ovarian 102% | IGROV1 ovarian 37.2% | OVCAR-3 ovarian 80.9% | HS 578T breast 37.8% | NCI/ADR-RES ovarian 51.3% | T-47D breast 54.1% | MDA-MB-435 melanoma 10.4% | KM12 colon 38.1%
active: SR leukemia -54.9% | RPMI-8226 leukemia -36.8% | SW-620 colon -57.6% | MCF7 breast 7.62% | HCT-116 colon -29.1% | HCC-2998 colon -29.1%

O=C(Nc1ccc2c(ccn2Cc2ccccn2)c1)c1cnccn1
inactive: SR leukemia 92.7% | RPMI-8226 leukemia 93.7% | OVCAR-8 ovarian 105% | OVCAR-5 ovarian 96.8% | OVCAR-4 ovarian 76% | SK-OV-3 ovarian 109% | IGROV1 ovarian 79.7% | OVCAR-3 ovarian 110% | HS 578T breast 104% | NCI/ADR-RES ovarian 107% | T-47D breast 101% | MDA-MB-435 melanoma 100% | SW-620 colon 93.7% | MCF7 breast 98.1% | HCT-116 colon 100% | HCC-2998 colon 115% | KM12 colon 100%

CC(=O)Nc1cccc(Nc2nc(N[C@H](C)c3ccccc3)c3ccccc3n2)c1
active: SR leukemia -7.47% | RPMI-8226 leukemia -20.3%
inactive: OVCAR-8 ovarian 74.8% | OVCAR-5 ovarian 70.6% | OVCAR-4 ovarian 34.9% | SK-OV-3 ovarian 94.8% | IGROV1 ovarian 51.8% | OVCAR-3 ovarian 55.9% | HS 578T breast 80.5% | NCI/ADR-RES ovarian 39.1% | T-47D breast 78.8% | MDA-MB-435 melanoma 24.3% | SW-620 colon 61.5% | MCF7 breast 27.8% | HCT-116 colon 31% | HCC-2998 colon 88.7% | KM12 colon 55.9%

C[C@@H](Nc1ncnc2ccc(-c3cnc(Cl)c(NS(C)(=O)=O)c3)cc12)c1ccccc1
active: IGROV1 ovarian 3.14% | T-47D breast 9.4%
inactive: SR leukemia 47.6% | RPMI-8226 leukemia 23.9% | OVCAR-8 ovarian 75.9% | OVCAR-5 ovarian 38.4% | OVCAR-4 ovarian 58.3% | SK-OV-3 ovarian 55.6% | OVCAR-3 ovarian 44.6% | HS 578T breast 27.1% | NCI/ADR-RES ovarian 85% | MDA-MB-435 melanoma 60.9% | SW-620 colon 67.7% | MCF7 breast 21.3% | HCT-116 colon 61% | HCC-2998 colon 70.6% | KM12 colon 89.3%

O=C(Nc1ccc(N=Cc2c(O)[nH]c3ccccc23)cc1)Nc1nccs1
active: MDA-MB-435 melanoma -52.7%
inactive: SR leukemia 10.7% | RPMI-8226 leukemia 83.6% | OVCAR-8 ovarian 55.7% | OVCAR-5 ovarian 60.4% | OVCAR-4 ovarian 40.6% | SK-OV-3 ovarian 55% | IGROV1 ovarian 29.5% | OVCAR-3 ovarian 15.4% | HS 578T breast 31.5% | NCI/ADR-RES ovarian 40.8% | T-47D breast 41.2% | SW-620 colon 21.4% | MCF7 breast 22.7% | HCT-116 colon 27% | HCC-2998 colon 73.9% | KM12 colon 59.2%

CC(C)C[C@@H]1N[C@@]2(C(=O)Nc3ccccc32)[C@@H](c2ccc(F)cc2)[C@@H]1C(=O)c1ccc(O)cc1
inactive: SR leukemia 73.5% | RPMI-8226 leukemia 91.2% | OVCAR-8 ovarian 97.1% | OVCAR-5 ovarian 95.6% | OVCAR-4 ovarian 89.6% | SK-OV-3 ovarian 108% | IGROV1 ovarian 53.4% | OVCAR-3 ovarian 96.9% | HS 578T breast 84.5% | NCI/ADR-RES ovarian 94.1% | T-47D breast 76.5% | MDA-MB-435 melanoma 102% | SW-620 colon 101% | MCF7 breast 92.5% | HCT-116 colon 86.7% | HCC-2998 colon 108% | KM12 colon 96.1%

Cc1cc(S(=O)(=O)N(C)C)cc(NCC(=O)NC(=O)NCC(C)C)c1C
inactive: SR leukemia 91% | RPMI-8226 leukemia 97.4% | OVCAR-8 ovarian 104% | OVCAR-5 ovarian 87.8% | OVCAR-4 ovarian 76.4% | SK-OV-3 ovarian 112% | IGROV1 ovarian 77.2% | OVCAR-3 ovarian 112% | HS 578T breast 103% | NCI/ADR-RES ovarian 114% | T-47D breast 110% | MDA-MB-435 melanoma 98.8% | SW-620 colon 98.4% | MCF7 breast 94.8% | HCT-116 colon 100% | HCC-2998 colon 120% | KM12 colon 102%

O=C(CN1CCN(c2cc(=O)n(-c3ccccc3)c3ccccc23)CC1)Nc1nc(-c2ccccc2)cs1
inactive: SR leukemia 51.3% | RPMI-8226 leukemia 46.2% | OVCAR-8 ovarian 69.8% | OVCAR-5 ovarian 94.1% | OVCAR-4 ovarian 23.3% | SK-OV-3 ovarian 70.7% | IGROV1 ovarian 67.5% | OVCAR-3 ovarian 72.5% | HS 578T breast 82.9% | NCI/ADR-RES ovarian 62.7% | T-47D breast 16.6% | MDA-MB-435 melanoma 73.4% | SW-620 colon 68.6% | MCF7 breast 27.6% | HCT-116 colon 53.4% | HCC-2998 colon 81.8% | KM12 colon 63%

O=c1[nH]c(Sc2sc3ccc(Cl)cc3c2CBr)nc(=S)[nH]1
inactive: RPMI-8226 leukemia 24.2% | OVCAR-8 ovarian 41.2% | OVCAR-5 ovarian 49.3% | OVCAR-4 ovarian 40.7% | SK-OV-3 ovarian 18.4% | OVCAR-3 ovarian 56% | HS 578T breast 19.3% | NCI/ADR-RES ovarian 65.3% | BT-549 breast 48.5% | SW-620 colon 40.4% | MCF7 breast 15.2% | HCT-116 colon 38.6% | KM12 colon 12.8%
active: SR leukemia 7.03% | IGROV1 ovarian 4.63% | T-47D breast -0.0992%

O=c1[nH]c2ccccc2cc1CSc1ccccc1Nc1nccc(-c2ccc(Cl)cc2)n1
inactive: SR leukemia 99.2% | RPMI-8226 leukemia 94.5% | OVCAR-8 ovarian 96.9% | OVCAR-5 ovarian 110% | OVCAR-4 ovarian 86.2% | SK-OV-3 ovarian 112% | IGROV1 ovarian 89.6% | OVCAR-3 ovarian 101% | HS 578T breast 88.6% | NCI/ADR-RES ovarian 95.1% | T-47D breast 93.3% | MDA-MB-435 melanoma 99.9% | SW-620 colon 101% | MCF7 breast 81.1% | HCT-116 colon 100% | HCC-2998 colon 114% | KM12 colon 100%

C=C(C)[C@@H]1CC[C@]2(COP(=O)(OCC)OCC)CC[C@]3(C)[C@H](CC[C@@H]4[C@@]5(C)CCCNC(C)(C)[C@@H]5CC[C@]43C)[C@@H]12
inactive: OVCAR-8 ovarian 55.4% | OVCAR-5 ovarian 58.6% | OVCAR-4 ovarian 23.5% | SK-OV-3 ovarian 103% | OVCAR-3 ovarian 54% | HS 578T breast 52.9% | NCI/ADR-RES ovarian 27.6% | T-47D breast 59.1% | MDA-MB-435 melanoma 36.5% | SW-620 colon 15.3% | MCF7 breast 13.8% | KM12 colon 55.7%
active: SR leukemia -51.4% | RPMI-8226 leukemia -46.6% | IGROV1 ovarian 6.74% | HCT-116 colon -68.8% | HCC-2998 colon -27.4%
